GLS inhibitor: glutaminase GLS (human) inhibition. GLS enzymatic activity, qHTS titration. Potency, µM (titrated, usually from 45.5 µM), inactives show at the highest dose activity change, negative = inhibition, actives largely listed as inhibitors. 0.21% of 410,000 active. AID 624170; further: potency means the concentration at half of the fitted maximal effect; on the % scale 0 is the no-effect control and ±100 the full control effect
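Compounds were pin-transferred onto hKGA, after which L-glutamine (1 mM solution) and a detection mix of glutamate oxidase, HRP and Amplex Red were added. Initial and 30 min RT fluorescence reads were collected.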
KCNH2 3.1 inh: KCNH2 3.1 (human) potassium channel inhibition | activity change, % (tested at about 1.8 µM) | AID 720553 | U2OS KCNH2 3.1, thallium flux FluxOr; stronger effect = lower value | 0.95% of 340,000 active;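 active means maximum activity change below -70%; inconclusive means maximum activity change from -70% to -50%; inactive means maximum activity change above -50%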;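 further: thallium influx rate constant from kinetic fluorescence after stimulation buffer; on the % scale 0 is the no-effect control and ±100 the full control effect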
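We transduce U2OS cells with the mutant 3.1 virus, culture them overnight, load FluxOr with Red40 quencher for 45 min, then add stimulation buffer and read kinetically for 2 min to derive a normalized rate constant.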
GLP-1R inv ag: acts as inverse agonist at human GLP-1 receptor | Potency, µM (doses to about 38.3 µM), for inactives: at the highest dose activity change, negative = inhibition, most hits filed as inhibitors | HEK293 GLP-1R CRE-luciferase, luminescence, 24 h; GLP-1R form is constitutively active | 1.6% of 410,000 active | AID 624417; further: potency means the concentration at half of the fitted maximal effect; on the % scale 0 is the no-effect control and ±100 the full control effect; nearly all actives have a fitted effect of over 55% in size
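Cells are plated, allowed 12 hours at 37 deg C, then treated with compounds for 24 hr before luciferase detection reagent is added and luminescence is read after 12 min at room temperature. The HEK293 line carries constitutively active GLP-1R with a cAMP-responsive reporter.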
KCNH2 WT inh: inhibitors of human wildtype KCNH2 potassium channel | Q12809 | U2OS, BacMam KCNH2, thallium flux FluxOr; stronger effect = lower value | activity change, % at 1.84 µM | 0.37% of 340,000 active | AID 720551;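 active means maximum activity change below -70%; inconclusive means maximum activity change between -70% and -50%; inactive means maximum activity change above -50%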; further: on the % scale 0 is the no-effect control and ±100 the full control effect
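U2OS cells were transduced with wild-type KCNH2 virus (2.03 x 10^8 / mL) for 4 h at room temperature, then cultured overnight at 37 C. Thallium flux was read with FluxOr dye. Rate constants were normalized to DMSO controls.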
GLP-1R agonist: GLP-1 receptor (human) agonism | P43220 | HEK293 GLP-1R CRE-luciferase, luminescence, 4-6 h; cells express a hypersensitive GLP-1R form | Potency, µM (titrated, usually from 45.6 µM), for inactives: at the top dose activation, most hits filed as activators | 0.007% of 380,000 active | AID 624172; further: potency means the concentration at half of the fitted maximal effect; % of control where 0% means no effect
HEK293 tox: cytotoxicity in counter-screen for GLP-1R inverse agonists. HEK293 cAMP-luciferase reporter cells, luminescence, 24 h. Potency, µM (highest dose often 38.3 µM), for inactives: top-dose activity change, negative = inhibition, usual class: inhibitors. 0.13% of 410,000 active. AID 624418;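 further: loss of luciferase light is scored as toxicity; potency means the concentration at half of the fitted maximal effect; on the % scale 0 is the no-effect control and ±100 the full control effect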
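1536-well qHTS counterscreen of the MLSMR; 200 cells/uL, 12 h pre-incubation, 23 nL cpd, 24 h at 37 deg C 5% CO2, luciferase detection reagent, 12 min RT, luminescence. Inhibition = undesired.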
* marks the source's active call; other numbers are inactive results; ? = inconclusive; / = not tested or not shown; [ ] = another dose, or the depositor's remark. A selection: hits, their analogues and other compounds. The true share with any hit is near 2.8%. Unless noted, the call rests on the fitted dose curve; in most records, active means well fitted curve in the direction sought with a large enough effect; inconclusive means small, poorly fitted or top-dose-only effect, or another doubt; inactive means no such curve, though single readings can be large; an effect the other way counts as inactive or inconclusive.

SMILES	GLS inhibitor	KCNH2 3.1 inh	GLP-1R inv ag	KCNH2 WT inh	GLP-1R agonist	HEK293 tox
CCn1ncc(CN2CCCC(C(=O)Nc3cccc(-c4cc5ccccc5[nH]4)c3)C2)c1C (configuration not stated)	9.1%	-10.5	3.55µM*	21.6	1.6%	?
Cc1nc(-c2ccc(S(=O)(=O)N3CCN(c4ccccc4F)CC3)cc2)co1	-4.2%	/	-26.8%	/	-1.0%	1.8%
CC(C)[C@@H]1CC[C@@H](C)C[C@H]1OC(=O)C[n+]1cc(-c2ccc(Cl)cc2)n2c1CCCCC2	-15.1%	-11.0	?	-1.0	5.5%	-22.1%
OC(CNc1ccccc1)COc1ccc(OCC(O)CNc2ccccc2)cc1 (configuration not stated)	22.0%	6.2	6.31µM*	-8.2	-28.6%	13.0%
Cc1ccc([C@H]2C[C@@H](n3cc(-c4ccc(F)cc4)nn3)[C@H](O)CN2CC2CCCCC2)cc1	-17.0%	-19.0	-2.4%	2.3	-1.5%	2.9%
CCCNC(=O)N(C)C[C@H]1Oc2cc(Br)ccc2S(=O)(=O)N([C@@H](C)CO)C[C@@H]1C	0.3%	-0.4	11.3%	-1.7	-1.5%	-0.5%
Cc1cc(C)n2nc(SCc3cccc(F)c3)nc2n1	14.8%	10.5	40.5%	-9.7	8.8%	-0.9%
Cc1nc(C)c(C(=O)Nc2ncc([N+](=O)[O-])s2)o1	-5.1%	17.4	3.98µM*	-2.3	-3.2%	-6.9%
CC(C)c1ccc(S(=O)(=O)c2nnn3c2nc(N2CCCCC2)c2sccc23)cc1	2.5%	/	15.5%	/	/	0.5%
COc1ccc(CN(CCC(C)C)S(=O)(=O)c2ccccc2Br)cc1	3.6%	-14.1	11.2µM*	1.6	0.6%	19.1%
S=C(NCc1cccs1)Nc1cccc2ccccc12	19.3%	-6.3	?	-1.4	4.4%	-7.8%
CCN(CC)S(=O)(=O)c1cc(NC(=O)C2CC(=O)N(Cc3ccccc3)C2)ccc1Cl (configuration not stated)	-0.3%	-4.4	10µM*	3.8	13.5%	-9.0%
S=C(NCc1ccccc1)Nc1cccc2ccccc12	23.8%	-8.1	10µM*	-1.0	-3.1%	?
CCCn1c(N)c(N(CCOC)C(=O)COC(=O)c2ccccc2NCCO)c(=O)[nH]c1=O	-3.4%	-192.4*	-14.1%	-6.4	2.1%	13.3%
O=C(OCc1cccc(C(F)(F)F)c1)c1cc([N+](=O)[O-])ccc1N1CCOCC1	-14.2%	-7.8	10µM*	-4.4	23.3%	-9.4%
CN(C)S(=O)(=O)c1cccc(N=C2NN=C(c3ccccc3)CS2)c1	11.9%	3.4	11.2µM*	-2.0	-10.4%	?
O=C1[C@H]2[C@@H](c3ccc(Cl)cc3)N3C(=O)N(c4cccc(F)c4)C(=O)[C@@]3(Cc3ccc(Cl)cc3)[C@H]2C(=O)N1C1CCCCC1	-0.1%	-6.8	14.9%	-10.3	-5.5%	9.9%
COc1ccc(C)cc1-n1nnnc1SCC1CCCO1 (configuration not stated)	14.8%	2.0	6.0%	-107.3*	-0.3%	-6.2%
CCN(CC)c1ccc(NC(=O)c2c(C)nn(-c3ccc(F)cc3)c2-n2cccc2)c(C)c1	13.4%	/	5.01µM*	/	0.7%	-9.3%
CC(C)(C)C(=O)N/C(N)=N/c1nc2ccccc2o1	10.5%	1.6	11.2µM*	0.5	4.8%	?
CCC(C(=O)OCc1cc(=O)n2nc(C)sc2n1)c1ccccc1 (configuration not stated)	-8.7%	/	7.6%	/	/	-0.4%
COc1ccc(S(=O)(=O)N2c3cc(C)ccc3OCC2C(C)(C)C)cc1 (configuration not stated)	18.1%	12.2	5.01µM*	4.0	-0.5%	-22.0%
COC(=O)c1ccc(C23CC4(C2)[C@H](CN(C)[C@@H]4c2ccccc2)C3c2ccc(C(F)(F)F)cc2)cc1 (some centres not stated)	3.8%	?	10µM*	-9.8	-4.5%	-9.8%
Cc1ccc(CCNC(=O)c2ccc3c(c2)nc2n3CCOC2)cc1	6.0%	/	2.0%	/	/	5.3%
O=C(COC(=O)c1cc(S(=O)(=O)N2CCOCC2)ccc1F)c1ccccc1	1.0%	10.4	0.5%	0.3	5.8%	-2.6%
SMILES	GLS inhibitor	KCNH2 3.1 inh	GLP-1R inv ag	KCNH2 WT inh	GLP-1R agonist	HEK293 tox
CC(=O)Nc1ccc(NC(=O)CC(NC(=O)c2ccccc2)c2ccccc2)cc1 (configuration not stated)	9.4%	20.3	1.6%	/	5.6%	4.6%
O=C(CN(C(=O)c1ccccc1Cl)C1CCCCC1)Nc1ccc(Cl)c([N+](=O)[O-])c1	1.5%	3.0	3.98µM*	-5.5	-14.0%	-18.3%
Cc1ccc(NC(=O)C(=O)NCC(c2ccc3c(c2)OCO3)N2CCOCC2)c(C)c1 (configuration not stated)	-2.7%	/	?	/	/	?
C=CCC[C@H](Cc1ccc(F)cc1)C(=O)OC[C@@H](Cc1c[nH]c2ccccc12)NC(=O)[C@@H](CC=C)CC(=O)N[C@@H](CO)Cc1ccccc1	12.3%	-38.4	7.08µM*	3.2	2.6%	?
Cc1ccc(NS(=O)(=O)c2cc(NC(=O)C(C)Oc3ccccc3)ccc2C)c(C)c1 (configuration not stated)	-6.3%	-15.2	10µM*	-7.0	-2.3%	9.5%
CCOc1ccc(-n2c(SCC(=O)Nc3ccc(CC)cc3)nc3c(oc4ccccc43)c2=O)cc1	0.9%	/	2.6%	/	/	2.1%
CCOc1cc(C#N)c(-n2nnc3c(sc4nc(C)cc(C)c43)c2=O)cc1OCC	-11.7%	/	-0.7%	/	7.0%	3.5%
OCCC1CN(CCCc2ccccc2)CCN1Cc1ccc(F)cc1 (configuration not stated)	-0.9%	-0.8	?	17.2	-2.5%	13.8%
C=CCC[C@@H](Cc1ccc(F)cc1)C(=O)OC[C@H](Cc1c[nH]c2ccccc12)NC(=O)[C@@H](CC=C)CC(=O)N[C@@H](CO)Cc1ccccc1	-1.0%	-7.2	?	-15.1	-1.0%	-19.7%
O=C1CCC[C@@H]2C[C@@]3(C[C@@H]4CCN1[C@H]24)Nc1cc(Cl)c(Cl)cc1NC3=NCc1ccccc1	-12.5%	-9.9	10µM*	-2.9	0.9%	-27.8%
O=S(=O)(NCCc1csc2nc(-c3ccc(F)cc3)nn12)c1ccc2c(c1)OCCO2	-9.5%	/	8.7%	/	/	6.8%
CC(C)OCCCNC(=O)c1ccc(Cn2c(=O)c3cccn3c3cccnc32)cc1	5.0%	/	7.2%	/	/	-1.0%
O=C(O)c1cccc(-n2cccc2/C=C\[N+](=O)[O-])c1	103.3%	11.7	17.2%	3.6	-0.4%	-19.6%
CN(c1ccccc1)S(=O)(=O)c1cccc(C(=O)NCCc2ccc(O)c(O)c2)c1	3.55µM*	-5.5	-9.9%	-4.1	7.1%	20.5%
CSc1ccc(CCNC(=O)c2csc3c2CCCCC3)cc1	1.2%	/	?	/	/	-3.6%
O=C(NNC(=O)C1CCN(Cc2ccc(F)cc2Cl)CC1)Nc1ccc([N+](=O)[O-])cc1	26.5%	-21.0	3.98µM*	/	-0.3%	8.3%
Cc1ccc(S(=O)(=O)c2cc3cc(C(=O)Nc4ccc(C)cc4C)ccc3oc2=O)cc1	0.4%	/	9.6%	/	/	24.8%
CC(C)(C)n1ncc2c(=O)n(Cc3c(F)cccc3Cl)cnc21	-0.3%	25.7	2.51µM*	-2.8	12.5%	-4.2%
CC(=O)Nc1c(C)nn(-c2ccccc2)c1N1CCC(C(=O)Nc2ccc(Cl)cc2C)CC1	-5.1%	/	20.3%	/	/	-0.2%
O=c1c2ccccc2n(Cc2cccc(Cl)c2)c(=O)n1CCc1ccccc1	-6.6%	/	14.6%	/	0.4%	5.4%
CCN1C[C@@H]2[C@@H]3C(=O)N(Cc4ccccc4)C(=O)[C@@H]3[C@](C)(C1=O)N2C(=O)c1ccccc1	0.0%	2.0	1.9%	-14.1	7.8%	3.5%
